Screening data as filed in PubChem.
miR122 inh = miR-122 suppressors via Renilla sensor increase, primary screen, cell-based, Huh7 psiCHECK-miR122, Renilla luciferase, single point; 48 h; activation, % at 12.5 µM; 340,000 compounds, 0.14% hits;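 active = mean activation of 30% or more, with every replicate also reaching 30%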;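 also: 0% = median of neutral control wells and 100% = median of positive control wells; higher luciferase signal means stronger suppression of miR-122 activity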
Active calls of the source: *. The sample as a whole holds a higher share of hits than the screen did.

SMILES	miR122 inh
[O-]/C(=C(\C(=S)NCc1ccccc1)[n+]1ccccc1)c1ccc(Cl)s1	-173
Cc1nn(C)cc1NC(=O)C[C@@H]1CC[C@H]2[C@@H](COc3ccc(NC(=O)Nc4cccc(Cl)c4)cc3C(=O)N2C)O1	48*
COc1ccc(-c2cc(C3CCN(c4ccc(C(C)=O)cc4[N+](=O)[O-])CC3)[nH]n2)cc1	45*
C[C@@H]1CN([C@H](C)CO)C(=O)c2cc(-c3cccc(F)c3)cnc2O[C@@H]1CN(C)Cc1ccncc1	0
CCCNC(=O)N(C)C[C@@H]1Oc2ncc(/C=C/c3ccccc3)cc2C(=O)N([C@H](C)CO)C[C@H]1C	6
CN(C)S(=O)(=O)c1cccc(NC(=S)N/N=C/c2ccc(O)c(O)c2O)c1	70*
O=C(Nc1ccccc1F)N1[C@H](CO)[C@@H]2c3ccccc3NC[C@@H]21	42*
COCC#Cc1cnc2c(c1)C(=O)N([C@H](C)CO)C[C@@H](C)[C@H](CN(C)S(=O)(=O)c1cccc(OC)c1)O2	2
C/C=C/c1ccc2c(c1)O[C@H](CN(C)C(=O)Nc1ccc(OC)cc1)[C@H](C)CN([C@@H](C)CO)S2(=O)=O	6
O=S(=O)(c1ccccc1)N1C[C@H]2[C@@H](c3ccccc31)[C@@H](CO)N2Cc1ccc2c(c1)OCO2	-140
C[C@@H]1CN([C@@H](C)CO)S(=O)(=O)c2ccc(-c3ccc(C#N)cc3)cc2O[C@@H]1CN(C)C(=O)C1CC1	-23
CCCC#Cc1ccc2c(c1)O[C@@H](CN(C)C(=O)NCCC)[C@H](C)CN([C@H](C)CO)S2(=O)=O	-2
C/C=C/c1ccc2c(c1)O[C@H](CN(C)Cc1ccccc1F)[C@H](C)CN([C@@H](C)CO)S2(=O)=O	2
C[C@H](CO)N1C[C@H](C)[C@@H](CN(C)Cc2ccc3c(c2)OCO3)Oc2c(NC(=O)NC3CCCCC3)cccc2C1=O	-95
COc1ccc(S(=O)(=O)Nc2cc(Cl)ccc2OC)cc1	-138
COc1ccc(S(=O)(=O)N(CCc2ccccc2)CC(=O)N2CCOCC2)cc1	-125
COc1ccc(CN(C)C[C@@H]2OCCCC[C@H](C)Oc3ccc(NC(=O)Nc4ccc(C(F)(F)F)cc4)cc3C(=O)N([C@H](C)CO)C[C@H]2C)cc1	32*
C[C@H]1CN([C@@H](C)CO)C(=O)c2cc(C#CCc3ccccc3)cnc2O[C@H]1CN(C)Cc1ccccn1	-4
CN(c1cccc(NC(=O)c2ccc(Cl)c(S(=O)(=O)Nc3ccccc3)c2)c1)S(C)(=O)=O	-197
O=C(/C=C/Nc1cccc([N+](=O)[O-])c1)c1cccs1	-93
COc1ccccc1CNS(=O)(=O)c1cc(-c2cc(C)no2)ccc1C(C)C	-107
C/C=C/c1cnc2c(c1)C(=O)N([C@H](C)CO)C[C@@H](C)[C@@H](CN(C)CC1CCOCC1)O2	1
CNC[C@@H]1Oc2cc(C#CC3CCCCC3)ccc2S(=O)(=O)N([C@@H](C)CO)C[C@@H]1C	51*
CN1C(=O)c2cc(NC(=O)c3cccc(F)c3)ccc2OC[C@@H]2O[C@@H](CC(=O)NC3CCC3)CC[C@H]21	70*
O=C1Nc2ccc([N+](=O)[O-])cc2OC1CCN1CCN(Cc2ccc3c(c2)OCO3)CC1 (stereo not drawn)	-153
SMILES	miR122 inh
C[C@@H]1CN([C@@H](C)CO)C(=O)c2cc(C#Cc3ccccc3F)cnc2O[C@H]1CN(C)C(=O)Cc1ccncc1	7
C[C@H](CO)N1C[C@H](C)[C@H](CN(C)C(=O)Nc2cccc3ccccc23)Oc2ncc(-c3ccccc3)cc2C1=O	0
O=C(Nc1ccc(CN2CCOCC2)cc1)c1ccc(-c2ccc(Cl)cc2Cl)o1	34*
C[C@@H]1CN([C@@H](C)CO)C(=O)c2cc(-c3ccc(C#N)cc3)cnc2O[C@H]1CN(C)CC1CCOCC1	5
CCCNC(=O)N(C)C[C@@H]1Oc2cc(-c3ccccc3)ccc2S(=O)(=O)N([C@@H](C)CO)C[C@H]1C	-9
C[C@H]1CN([C@@H](C)CO)C(=O)c2cc(-c3ccccc3F)cnc2O[C@@H]1CN(C)C(=O)NC1CCCCC1	4
COc1cccc(-c2ccc3c(c2)O[C@@H](CN(C)C(C)=O)[C@H](C)CN([C@@H](C)CO)S3(=O)=O)c1	-1
C/C=C/c1ccc2c(c1)O[C@@H](CN(C)C(=O)c1cccnc1)[C@H](C)CN([C@H](C)CO)S2(=O)=O	-2
CCCC#Cc1cnc2c(c1)C(=O)N([C@@H](C)CO)C[C@H](C)[C@H](CN(C)C(=O)Cc1ccccc1)O2	6
C[C@@H]1CN([C@@H](C)CO)C(=O)c2cc(C#CC3(O)CCCC3)cnc2O[C@@H]1CN(C)CC1CC1	-3
CCCCCCCN(C(=O)CCl)c1cccc(C)c1	66*
Cc1ccc(S(=O)(=O)Nc2ccc3ccccc3c2)cc1	-118
COc1ccccc1C#Cc1ccc2c(c1)O[C@@H](CN(C)Cc1ccncc1)[C@@H](C)CN([C@@H](C)CO)S2(=O)=O	6
Cc1ccc(Cn2c(NS(=O)(=O)c3ccccc3)nc3ccccc32)cc1	-106
N#Cc1cccc(NC(=O)Nc2cccs2)c1	36*
COc1ccc(C(=O)N[C@H](C(=O)Nc2nc3ccccc3[nH]2)C(C)C)cc1	-117
COc1ccccc1-c1ccc2c(c1)O[C@@H](CN(C)C(=O)Nc1ccccc1)[C@@H](C)CN([C@H](C)CO)S2(=O)=O	-4
COCC(=O)N(C)C[C@@H]1Oc2cc(C#CC(C)C)ccc2S(=O)(=O)N([C@H](C)CO)C[C@@H]1C	0
C[C@H](CO)N1C[C@H](C)[C@H](CN(C)Cc2cncnc2)Oc2cc(-c3cncnc3)ccc2S1(=O)=O	7
CNC[C@@H]1Oc2cc(C#CC(C)C)ccc2S(=O)(=O)N([C@H](C)CO)C[C@H]1C	1
C[C@@H]1CN([C@H](C)CO)S(=O)(=O)c2ccc(C#CC(C)(C)O)cc2O[C@@H]1CN(C)C(=O)C1CCC1	-5
CC(C)NC(=O)Nc1ccc2c(c1)C(=O)N(C)[C@@H]1CC[C@@H](CC(=O)NCC(F)(F)F)O[C@@H]1CO2	37*
C[C@@H]1CN([C@@H](C)CO)C(=O)Cc2cc(NC(=O)Nc3ccc(C(F)(F)F)cc3)ccc2O[C@H]1CN(C)CC1CCCCC1	31*
C[C@H]1CN([C@@H](C)CO)C(=O)c2cc(C3=CCCCC3)cnc2O[C@@H]1CN(C)Cc1cccc(F)c1	1
C[C@@H]1CN([C@H](C)CO)C(=O)c2cc(C#CC3CC3)cnc2O[C@@H]1CN(C)C	0
SMILES	miR122 inh
C[C@H](CO)N1C[C@H](C)[C@H](CN(C)Cc2ccc(C(=O)Nc3ccccc3N)cc2)Oc2ccc(NC(=O)Nc3cccc4ccccc34)cc2CC1=O	-96
COc1ccc(S(=O)(=O)N(CC(=O)Nc2cc(C)on2)Cc2ccccc2)cc1	-92
COc1ccc(NS(=O)(=O)c2cc(NC(=O)CCc3ccc(OC)c(OC)c3)ccc2N2CCOCC2)cc1	-118
O=C(c1ccccc1)C(O)(Cc1ccccc1)c1ccccc1 (stereo not drawn)	-168
C[C@@H]1CN([C@H](C)CO)S(=O)(=O)c2ccc(C#C[C@@H](C)O)cc2O[C@@H]1CN(C)Cc1cccnc1	-3
CCCC(=O)OCCNc1cc(Sc2nccn2C)c2nonc2c1[N+](=O)[O-]	62*
O=S1(=O)CCC(NS(=O)(=O)c2ccc3ccccc3c2)C1 (stereo not drawn)	-119
O=C(COC(=O)Cc1ccc(S(=O)(=O)N2CCOCC2)s1)Nc1ccc2c(c1)OCO2	31*
C[C@H]1CN([C@@H](C)CO)C(=O)c2cc(-c3cccnc3)cnc2O[C@@H]1CN(C)Cc1ccc(Oc2ccccc2)cc1	6
COc1cccc(C#Cc2ccc3c(c2)O[C@@H](CN(C)C(C)=O)[C@@H](C)CN([C@H](C)CO)S3(=O)=O)c1	0
